Compound activity deposited in PubChem BioAssay by several laboratories.
CYP2C19 inhib = blockers of cytochrome P450 2C19 activity – biochemical, luminescence, ADME assay, primary screen; P33261; CYP2C19 Supersomes, luciferin-H EGE luminescence, 30 min; inhibition, % at 5 µM; hit rate 21% among 96,000;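 active = CYP2C19 inhibition above a set limit at 5 µM in the primary screen, cut at about 50% in these data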;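 note: plate controls were negative control wells for no effect and 2.5 mM tranylcypromine positive control for full effect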
CYP2C9 act = human CYP2C9 activators, primary screen, biochemical, luminescence; Cytochrome P450 2C9 (Homo sapiens), P11712; activation factor at 5 µM; recombinant CYP2C9, luciferin-H conversion; active compounds read high; factor 1 = untreated enzyme, 0 = blocked; AID 1024, 2008; hit rate 1.4% among 96,000;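 active = activation factor of 2 or more for CYP2C9 at a 5 µM dose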;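 note: 0 = sulfaphenazole-blocked wells and 1 = vehicle-only wells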
sEH act = soluble epoxide hydrolase activators, primary screen, biochemical, human sEH. Bifunctional epoxide hydrolase 2 (Homo sapiens), P34913. activation, % at 2 µM. hit rate 0.04% among 91,000. purified human sEH enzymatic activity, activator screen; in the data active = activation above about 37%
Target sequence (P34913 whole entry, looked up): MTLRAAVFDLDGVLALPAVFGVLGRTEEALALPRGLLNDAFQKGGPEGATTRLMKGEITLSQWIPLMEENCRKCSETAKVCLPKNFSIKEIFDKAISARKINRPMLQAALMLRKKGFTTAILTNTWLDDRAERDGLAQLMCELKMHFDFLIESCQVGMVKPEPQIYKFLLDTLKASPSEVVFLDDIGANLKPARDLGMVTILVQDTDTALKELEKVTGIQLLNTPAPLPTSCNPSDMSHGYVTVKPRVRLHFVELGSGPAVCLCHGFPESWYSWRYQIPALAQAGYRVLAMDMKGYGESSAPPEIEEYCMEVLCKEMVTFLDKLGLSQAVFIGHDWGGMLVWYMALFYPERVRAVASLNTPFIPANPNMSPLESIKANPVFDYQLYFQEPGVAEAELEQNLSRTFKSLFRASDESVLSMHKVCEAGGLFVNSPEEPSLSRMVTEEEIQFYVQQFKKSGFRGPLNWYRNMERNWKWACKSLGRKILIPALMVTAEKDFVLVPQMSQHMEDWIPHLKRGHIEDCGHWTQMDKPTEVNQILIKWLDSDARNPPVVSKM
sEH inhibitor = soluble epoxide hydrolase inhibitors, primary screen, biochemical, human sEH; recombinant human sEH enzymatic activity assay; Bifunctional epoxide hydrolase 2 (Homo sapiens), P34913; AID 707, 2007; inhibition, % at 2 µM; hit rate 0.34% among 91,000; in the data active = inhibition above about 80%
CYP2C9 inhib = blockers of cytochrome P450 2C9 activity – biochemical, luminescence, ADME assay, primary screen. inhibition, % at 5 µM. CYP2C9 Supersomes, luciferin-H conversion. hit rate 20% among 96,000. P11712;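 active = blocking of liver enzyme CYP2C9 beyond about 50% at 5 µM, limit read from the data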
CYP2C19 act = human CYP2C19 activators, primary screen, biochemical, luminescence. AID 1025, 2008. activation factor at 5 µM. 96,000 tested, under 10 active. Cytochrome P450 2C19 (Homo sapiens), P33261. recombinant CYP2C19, luciferin-H EGE luminescence; active compounds read high; 0 = fully inhibited enzyme, 1 = untreated enzyme;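 active = activation factor of at least 2 at 5 µM in the primary screen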;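 note: 0 = wells with 2.5 mM tranylcypromine and 1 = vehicle-only wells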
Numbers without * were called inactive; · = no result shown. Rows were chosen to be rich in hits. Some 27% of all compounds tested hit in one or more screens of this group.

SMILES	CYP2C19 inhib	CYP2C9 act	sEH act	sEH inhibitor	CYP2C9 inhib	CYP2C19 act
O=C(NCc1ccc2c(c1)OCO2)c1cccc(C(=O)NCc2ccc3c(c2)OCO3)c1	8.0	0.9	-41.4	42.3	11.3	0.9
CC(c1nnc(Sc2nnnn2-c2ccccc2)n1-c1ccc(F)cc1)N(C)C (stereo unspecified)	10.4	0.6	2.3	-2.7	38.9	0.9
CC(=O)c1cccc(NC(=O)c2ccc(N(Cc3ccccc3C)S(C)(=O)=O)cc2)c1	·	·	2.4	2.8	·	·
COc1cccc(OCCc2c(C)n[nH]c2C)c1	19.1	1	7.8	-5.7	-2.6	0.8
COc1ccc2nc(SCC(=O)Nc3cc(C)on3)[nH]c2c1	43.0	0.6	-11.0	8.4	39.4	0.6
O=C(O)CSc1nc2ccc(Cl)cc2[nH]1	-18.6	1	-8.9	7.8	1.9	1.2
Nn1c(SCC(=O)Nc2ccc(F)cc2F)nnc1-c1cccnc1	0.7	0.8	-2.9	4.7	22.8	1
CCn1c(/C=C/c2ccccc2)nc2ccccc21	43.7	2.6*	11.1	-9.2	-162.7	0.6
COC(=O)C1=CN(CC2CCCO2)C=C(C(=O)OC)C1c1ccsc1 (stereo unspecified)	30.1	0.5	·	·	51.6*	0.7
CCC1(C)Cc2ccccc2-c2nc(NCCCO)n(-c3ccccc3)c(=O)c21 (stereo unspecified)	51.1*	0.8	-3.5	0.9	24.9	0.5
CCOC(=O)C1CCN(C(=O)Cn2cc3c(n2)CCC(C)C3)CC1 (stereo unspecified)	39.2	1	·	·	0.4	0.6
Cc1ccc2c(c1)[C@H]1OCC[C@H]1[C@@H](c1ccncc1)N2	100.3*	0.2	1.0	-3.7	83.7*	0
Cc1cccc(C)c1N(CC(=O)N1CCN(C)CC1)S(C)(=O)=O	-11.3	1	10.2	-11.0	-2.9	1.1
CCOc1cc(CNC2CCCC2)cc(Cl)c1OCc1ccccc1	76.1*	0.8	8.4	-9.8	16.7	0.2
O=[N+]([O-])c1ccc(-c2nnc(CSc3nc(-c4ccccc4)nc4ccc(F)cc34)o2)cc1	·	·	4.9	0.2	·	·
Cc1ccccc1NC(=O)CSCC(=O)Nc1ccccc1C	72.2*	0.6	-18.1	19.3	39.6	0.3
CCOC(=O)CC(=O)CSc1nc2ccccc2c(=O)n1-c1ccc(C(=O)N2CCOCC2)cc1	85.5*	0.3	·	·	72.7*	0.1
C=CCOC(=O)C1=C(C)N(C)C(=O)NC1c1cc2c(cc1Br)OCO2 (stereo unspecified)	96.3*	0.3	·	·	71.2*	0
Cc1c(NC(=O)COC(=O)Cc2ccc(Cl)cc2)c(=O)n(-c2ccccc2)n1C	4.8	0.9	·	·	9.2	1
CCCCNC(=O)c1onc(CSc2cccc(F)c2)c1C(=O)O	9.3	0.3	0.3	5.3	65.6*	0.9
CC(C)N=C(Nc1ccc(Cl)cc1)c1cccnc1	33.9	1	-1.0	3.0	2.5	0.7
CCN=C1SC(C(=O)Nc2cccc(C)c2)CC(=O)N1CC (stereo unspecified)	80.2*	2.4*	7.5	-5.2	-141.3	0.2
O=C(N/N=C/c1ccc([N+](=O)[O-])o1)c1cc(-c2ccncc2)nc2ccccc12	53.3*	0.1	2.8	-1.6	90.0*	0.5
CCOC(=O)/C(C#N)=C\c1cc(C)n(-c2ccccc2)c1C	21.4	0.8	17.8	-18.3	21.6	0.8
Cc1ccc(Nc2nc(N)nc(CN3CCN(C)CC3)n2)cc1C	-17.2	1.1	-9.3	12.0	-11.3	1.2
SMILES	CYP2C19 inhib	CYP2C9 act	sEH act	sEH inhibitor	CYP2C9 inhib	CYP2C19 act
COc1ccc(C2=CC(c3ccc(F)cc3)n3nnnc3N2)cc1 (stereo unspecified)	51.6*	0.1	·	·	92.8*	0.5
O=C(c1ccccc1)c1cccc(NC(=O)c2ccc(Br)o2)c1	63.8*	0.1	-17.9	18.2	94.7*	0.4
CCN(c1ccccc1)S(=O)(=O)c1ccc(N)c(OC)c1	62.3*	2.8*	-4.8	7.3	-183.8	0.4
Cc1ccc(Cl)cc1N1CCN(C(=O)CSc2nnc3n2C(C)(C)Cc2ccccc2-3)CC1	·	·	12.2	-13.3	·	·
N/C(Cc1ccc(Cl)cc1)=N\OC(=O)c1ccc2ccccc2c1	-14.8	0.8	8.2	-5.1	17.2	1.1
N#CC1=C2SCN(Cc3ccccc3)CN2C(=O)CC1c1cccs1 (stereo unspecified)	51.1*	0.4	2.7	-2.0	60.2*	0.5
COCCOC(=O)C1=C(C)NC2=C(C(=O)CCC2)C1c1ccc(N(C)C)cc1 (stereo unspecified)	20.7	0.7	·	·	30.0	0.8
O=C(CCN1CCCCC1)Nc1cccc(Cl)c1	1.9	1.1	10.3	-11.2	-7.2	1
CCCn1nnnc1NC(=O)CSc1ccc(Cl)cc1	82.1*	0.3	4.1	-4.2	66.0*	0.2
COc1ccc(NC(=O)c2c(-c3ccccc3Cl)noc2C)c(OC)c1	59.2*	0.5	·	·	48.6	0.4
Cn1c(COc2ccccc2)nnc1SCC(=O)c1cccc([N+](=O)[O-])c1	8.1	0.7	6.3	-3.9	33.0	0.9
CSc1ccccc1NC(=O)c1cc(C(C)C)on1	-1.5	1.4	20.9	-21.4	-44.4	1
COc1ccc2nc(C)c(C(=O)OCCN(C)C)cc2c1	-7.5	1	·	·	0.9	1.1
Cn1c(=O)n(C)c2cc(NS(=O)(=O)c3ccc4c(c3)CCCC4)ccc21	95.3*	0.8	7.0	-7.1	21.0	0
CCOC(=O)c1sc(NC(=O)CSc2nnnn2-c2ccccc2)nc1C	13.0	0.7	-9.1	7.8	29.8	0.9
Cc1cc(C)n(-c2nc3ccccc3c(=O)n2OC2CCCCC2)n1	68.5*	0.5	9.1	-8.9	52.5*	0.3
Cn1nc(C(F)(F)F)c(C(=O)Nc2ccc(F)cc2F)c1Sc1ccc(Cl)cc1	61.2*	0.8	·	·	24.3	0.4
CCN(CC)c1ccc(/C=C(/C#N)c2nc3ccccc3[nH]2)c(OC(C)C)c1	48.5	0.3	0.3	-2.3	73.5*	0.5
Fc1ccccc1N1CCN(Cc2nc(-c3ccc(Cl)cc3Cl)no2)CC1	38.3	0.4	-12.1	10.5	61.2*	0.6
